Results taken from PubChem BioAssay (Tox21).
Inconclusive results are not listed. Activity calls are given as the source filed them. Unless noted, calls come from the whole dose curve; as a rule, active = well fitted curve in the direction sought with a large enough effect in the repeat runs; inconclusive = weak or mixed curves; inactive = no such curve, though single readings can be large; an effect the other way counts as inactive or inconclusive.

Experiments:
[1] = qHTS RealTime-Glo MT Cell Viability Assay in HEK293 cells - 0 hour (AID 1224880); note: top concentration of the series differs between compounds; nearly all actives have a fitted effect of over 45% in size
In short: (§1)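 Kinetic, non-lysing viability readout. Seed HEK293 (600/well) with reagent, incubate 5 h at 37 C/5% CO2, pin 23 nL compound in DMSO, incubate at 37 C, read luminescence at 0, 8, 16, 24, 32, 40 h.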

[2] = A CellTox Green Cytotoxicity Assay to monitor cytotoxicity in HEK293 cells - 32 hour (AID 1224881); note: nearly all actives have a fitted effect of over 40% in size
In short: (§2)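 Real-time, in one plate: 600 HEK293 cells/well with dead-cell DNA dye, pinned compound after 5 h, 37 C incubation over 40 h; viable cells give no appreciable fluorescence.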

[3] = A CellTox Green Cytotoxicity Assay to monitor cytotoxicity in HepG2 cells - 0 hour (AID 1224882); note: nearly all actives have a fitted effect of over 35% in size
In short: (§3)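 Cytotoxicity was tracked as dead-cell DNA fluorescence in HepG2 cells treated with test compounds at 37 C; each time-point value comes from one kinetic series spanning 0, 8, 16, 24, 32 and 40 h.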

[4] = A CellTox Green Cytotoxicity Assay to monitor cytotoxicity in HepG2 cells - 32 hour (AID 1224883); note: nearly all actives have a fitted effect of over 50% in size
In short: as §3

[5] = A CellTox Green Cytotoxicity Assay to monitor cytotoxicity in HEK293 cells - 8 hour (AID 1224884); note: nearly all actives have a fitted effect of over 35% in size
In short: as §2

[6] = qHTS RealTime-Glo MT Cell Viability Assay in HepG2 cells - 16 hour (AID 1224885); note: nearly all actives have a fitted effect of over 50% in size
In short: (§4)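 Real-time, nonlytic viability: 600 HepG2 cells/well mixed with NanoLuc enzyme plus prosubstrate; 5 h settle, compound (DMSO) added by pintool; luminescence monitored over 40 h at 37 C.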

[7] = qHTS RealTime-Glo MT Cell Viability Assay in HEK293 cells - 24 hour (AID 1224886); note: top concentration of the series differs between compounds; nearly all actives have a fitted effect of over 50% in size
In short: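 Cells + reagent dispensed (600 cells/well, HEK293) → 5 h at 37 C/5% CO2 → 23 nL compound in DMSO pinned → 40 h at 37 C → luminescence read at 0, 8, 16, 24, 32, 40 h.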

[8] = qHTS RealTime-Glo MT Cell Viability Assay in HEK293 cells - 8 hour (AID 1224887); note: top concentration of the series differs between compounds; nearly all actives have a fitted effect of over 50% in size
In short: as §1

[9] = A CellTox Green Cytotoxicity Assay to monitor cytotoxicity in HEK293 cells - 16 hour (AID 1224888); note: nearly all actives have a fitted effect of over 35% in size
In short: as §2

[10] = qHTS RealTime-Glo MT Cell Viability Assay in HepG2 cells - 0 hour (AID 1224889); note: nearly all actives have a fitted effect of over 50% in size
In short: as §4

[11] = A CellTox Green Cytotoxicity Assay to monitor cytotoxicity in HepG2 cells - 8 hour (AID 1224890); note: nearly all actives have a fitted effect of over 45% in size
In short: as §3

[12] = qHTS assay to identify small molecule antagonists of the estrogen receptor alpha (ER-alpha) signaling pathway using the BG1 cell line in the presence of 0.1 nM 17-beta-estradiol - cell viability counter screen (AID 1259241); note: nearly all actives have a fitted effect of over 40% in size
In short: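 Cytotoxicity counter-screen: live-cell protease activity measured by fluorescence (30 min reagent step) in the same wells. Cells were VM7Luc4E2 with endogenous ER-alpha and ERE-driven luciferase, treated 22 hr at 37C alongside 0.1 nM 17beta-estradiol final.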

[13] = qHTS assay to identify small molecule antagonists of the androgen receptor (AR) signaling pathway using the MDA cell line in the presence of 0.5 nM R1881 - cell viability counter screen (AID 1259242); note: nearly all actives have a fitted effect of over 45% in size
In short: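 Cells seeded at 3,000/well and allowed 5 hr at 37C, 0% CO2 before compound transfer and R1881 (0.5 nM final) addition; 16 hr later, live-cell protease fluorescence indicated cytotoxicity.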

[14] = qHTS assay to identify small molecule phospholipidosis (PLD) inducers (AID 1259344; active = well fitted curve in the direction sought with a large enough effect; an effect the other way counts as inactive or inconclusive)
In short: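 Accumulated phospholipid, stained red by LipidTOX during 24 h compound treatment of HepG2 cells at 37 C, is quantified from images as pit number and intensity, normalised per cell using Hoechst-stained nuclei.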

[15] = qHTS assay to identify small molecule HDAC inhibitors - cell viability counter screen (AID 1259365)
In short: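 CellTiter-Glo luminescence (30 min, room temperature) reported viability after a 2 h compound exposure at 37 C. Cells: wild-type HCT-116, 1,500 per well, seeded the night before.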

[16] = qHTS assay to identify small molecule agonists of the sonic hedgehog signaling (Shh) pathway - cell viability counter screen (AID 1259366); note: nearly all actives have a fitted effect of over 50% in size
In short: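 Cytotoxicity counter screen: CellTiter-Fluor reagent added after 23 h compound exposure, then 1 h at 37C and fluorescence read. Cells were 3T3 Gli1-Luc, seeded 2,000 per well and dosed 4 h post-plating.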

[17] = qHTS assay to identify small molecule antagonists of the sonic hedgehog signaling (Shh) pathway - cell viability counter screen (AID 1259367); note: nearly all actives have a fitted effect of over 55% in size
In short: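 CellTiter-Fluor signal in conditioned medium-stimulated 3T3 Gli1-Luc cells, 23 hr compound exposure, 37C.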

[18] = target: Estrogen receptor (Homo sapiens) (UniProt P03372); test: qHTS assay to identify small molecule antagonists of the estrogen receptor alpha (ER-alpha) signaling pathway using the BG1 cell line in the presence of 0.1 nM 17-beta-estradiol (AID 1259244); note: nearly all actives have a fitted effect of over 50% in size
In short: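 Luciferase signal from VM7Luc4E2 ERE-reporter cells, co-dosed with test compound and 0.1 nM final 17beta-estradiol for 22 h, read with ONE-Glo.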

[19] = qHTS assay to identify small molecule HDAC inhibitors (AID 1259364);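 note: wild-type HCT-116 cells with endogenous class I/II HDAC activity; top concentration of the series differs between compounds; nearly all actives have a fitted effect of over 45% in size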
In short: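 HCT-116 wt cells, 1,500/well, overnight attach. Compounds (DMSO) 2 h, 37 °C. HDAC-Glo I/II, 30 min RT. Luminescence.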

[20] = target: Androgen receptor (Homo sapiens) (UniProt P10275); test: qHTS assay to identify small molecule antagonists of the androgen receptor (AR) signaling pathway using the MDA cell line in the presence of 0.5 nM R1881 (AID 1259243); note: nearly all actives have a fitted effect of over 50% in size
In short: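 Luminescence from an AR/GR-responsive MMTV-luciferase construct in MDA-kb2 breast carcinoma cells, read 30 min after ONE-Glo, following 16 hr co-treatment with compounds and 0.5 nM R1881.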

Measured: Potency

Sequence of Estrogen receptor (Homo sapiens) (P03372 whole entry, looked up): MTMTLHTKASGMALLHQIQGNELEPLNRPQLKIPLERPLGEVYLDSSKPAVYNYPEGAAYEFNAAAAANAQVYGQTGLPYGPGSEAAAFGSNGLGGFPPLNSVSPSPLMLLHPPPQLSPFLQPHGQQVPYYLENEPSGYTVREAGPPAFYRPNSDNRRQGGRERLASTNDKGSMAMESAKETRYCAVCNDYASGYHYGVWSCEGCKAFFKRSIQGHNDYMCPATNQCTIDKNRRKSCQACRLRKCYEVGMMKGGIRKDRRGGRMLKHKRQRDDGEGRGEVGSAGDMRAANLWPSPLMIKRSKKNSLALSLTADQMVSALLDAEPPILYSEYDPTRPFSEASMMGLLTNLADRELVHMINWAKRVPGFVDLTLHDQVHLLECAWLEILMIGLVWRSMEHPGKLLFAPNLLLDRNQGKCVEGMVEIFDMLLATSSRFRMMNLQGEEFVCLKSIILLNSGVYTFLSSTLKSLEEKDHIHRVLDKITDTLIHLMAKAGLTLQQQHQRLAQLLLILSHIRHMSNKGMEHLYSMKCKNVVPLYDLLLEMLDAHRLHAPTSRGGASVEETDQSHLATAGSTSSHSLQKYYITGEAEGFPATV
Sequence of Androgen receptor (Homo sapiens) (P10275 whole entry, looked up): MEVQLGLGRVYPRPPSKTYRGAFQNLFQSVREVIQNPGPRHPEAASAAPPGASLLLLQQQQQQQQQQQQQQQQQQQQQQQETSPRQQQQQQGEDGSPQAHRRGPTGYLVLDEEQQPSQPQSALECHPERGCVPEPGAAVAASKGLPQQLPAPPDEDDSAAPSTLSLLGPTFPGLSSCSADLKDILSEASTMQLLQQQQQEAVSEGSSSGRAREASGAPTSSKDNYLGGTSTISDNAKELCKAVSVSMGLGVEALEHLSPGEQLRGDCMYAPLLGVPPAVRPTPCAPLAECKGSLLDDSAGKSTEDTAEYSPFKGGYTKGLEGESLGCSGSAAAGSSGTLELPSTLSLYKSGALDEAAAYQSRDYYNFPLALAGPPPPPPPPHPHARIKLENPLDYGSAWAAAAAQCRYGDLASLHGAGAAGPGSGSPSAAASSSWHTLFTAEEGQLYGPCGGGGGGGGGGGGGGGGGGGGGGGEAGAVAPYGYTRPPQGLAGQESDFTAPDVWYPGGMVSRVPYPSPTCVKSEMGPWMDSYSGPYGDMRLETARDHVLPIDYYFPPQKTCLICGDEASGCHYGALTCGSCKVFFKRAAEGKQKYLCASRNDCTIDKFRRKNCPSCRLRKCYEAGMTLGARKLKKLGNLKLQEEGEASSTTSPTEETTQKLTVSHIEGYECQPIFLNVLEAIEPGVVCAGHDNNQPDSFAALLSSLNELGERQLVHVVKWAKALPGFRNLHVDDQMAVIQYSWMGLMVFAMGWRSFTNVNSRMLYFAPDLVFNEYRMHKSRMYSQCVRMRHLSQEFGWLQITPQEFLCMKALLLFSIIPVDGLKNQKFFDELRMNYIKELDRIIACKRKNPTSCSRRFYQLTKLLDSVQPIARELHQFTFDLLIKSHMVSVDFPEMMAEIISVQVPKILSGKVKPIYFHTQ

CCCOC(=O)Cc1ccc(OCC(=O)N(CC)CC)c(OC)c1
not listed: [18] | [19] | [20]
inactive: all other assays above

N[C@@H](Cc1ccc(Oc2cc(I)c(O)c(I)c2)c(I)c1)C(=O)O
not listed: [20]
inactive: all other assays above

CN(C)CCc1c[nH]c2cccc(OP(=O)(O)O)c12
not listed: [16] | [17] | [20]
inactive: all other assays above

CCCCCCCCSC(=O)Oc1cc(Cl)nnc1-c1ccccc1
not listed: [14] | [19] | [20]
inactive: all other assays above

N#CN
not listed: [11] | [20]
inactive: all other assays above

O=P(O)(O)c1ccccc1
not listed: [11] | [14] | [20]
inactive: all other assays above

c1cncc([C@@H]2CCCCN2)c1
not listed: [11] | [14] | [17] | [20]
inactive: all other assays above

NC(=O)CS(=O)C(c1ccccc1)c1ccccc1 (centres undefined)
not listed: [11] | [17] | [20]
inactive: all other assays above

C=C1CC[C@@]2(O)[C@H]3Cc4ccc(O)c5c4[C@@]2(CCN3CC2CC2)[C@H]1O5
not listed: [9] | [18] | [20]
inactive: all other assays above

O=C(Cl)/C=C/C(=O)Cl
not listed: [9] | [14] | [16]
inactive: all other assays above

O=CCCl
not listed: [11] | [14] | [16] | [20]
inactive: all other assays above

OCC(Cl)CCl (centres undefined)
not listed: [9] | [14] | [20]
inactive: all other assays above

O=C(O)CBr
not listed: [9] | [14] | [18] | [20]
inactive: all other assays above

CCCCCCC1CCOC1=O (centres undefined)
not listed: [11] | [14] | [18] | [20]
inactive: all other assays above

CN1C(=O)COc2c(C(=O)NC3CN4CCC3CC4)cc(Cl)cc21 (centres undefined)
not listed: [9] | [20]
inactive: all other assays above

[P]#[In]
not listed: [14] | [18] | [19] | [20]
inactive: all other assays above

C/C(=N\NC(=O)Nc1cc(F)cc(F)c1)c1ncccc1C(=O)O
not listed: [9] | [14] | [20]
inactive: all other assays above

CC(C)(C)NC[C@H](O)c1ccc(O)cc1Cl
not listed: [11] | [16] | [18] | [20]
inactive: all other assays above

CCOC(=O)COc1ccc(Cl)cc1Cl
not listed: [14] | [18] | [20]
inactive: all other assays above

CC(Cc1ccccc1)NCCCCl (centres undefined)
not listed: [9] | [14] | [17]
inactive: all other assays above

CN1COCN(Cc2cnc(Cl)s2)/C1=N\[N+](=O)[O-]
not listed: [11] | [14] | [17] | [18] | [20]
inactive: all other assays above

CCCCOC(C)=O
not listed: [11] | [14] | [20]
inactive: all other assays above

Cl/C=C/CCl
not listed: [14] | [17] | [18] | [20]
inactive: all other assays above

C=C1C[C@@H]2[C@H](CC[C@]3(C)C(=O)CC[C@@H]23)[C@@]2(C)C=CC(=O)C=C12
not listed: [10] | [20]
inactive: all other assays above

CNC(=O)Oc1cc(C)c(N(C)C)c(C)c1
not listed: [14] | [17] | [18] | [20]
inactive: all other assays above

CC(C)[C@]12CC(=O)[C@H](C)[C@H]1C2
not listed: [14] | [18] | [20]
inactive: all other assays above

O=[N+]([O-])c1cccc(CCl)c1
not listed: [9] | [14] | [18] | [20]
inactive: all other assays above

C[C@]12C=CC(=O)C=C1CC[C@@H]1[C@@H]2CC[C@@]2(C)[C@H]1CC[C@]2(C)O
not listed: [11] | [16] | [20]
inactive: all other assays above

O=C(Cl)C(Cl)Cl
not listed: [9] | [14] | [20]
inactive: all other assays above

C=CC=O
not listed: [9] | [14] | [18] | [20]
inactive: all other assays above

CC[C@H](N)c1ccccc1
not listed: [11] | [14] | [19]
inactive: all other assays above

CNC(=O)NC(O)C(Cl)(Cl)Cl (centres undefined)
not listed: [11] | [19]
inactive: all other assays above

CCCC(C)C1(CC)C(=O)N=C(S)NC1=O (centres undefined)
not listed: [11] | [17] | [18] | [20]
inactive: all other assays above
